Assays:
Conditions in all cases: concentration: 1 μM, replicates: in singlicate; n = 1
[1] = system: CSK
[2] = system: CSNK1A1L
[3] = system: CSNK1A1
[4] = system: CSNK1D
[5] = system: CSNK1E
[6] = system: CSNK1G1
[7] = system: CSNK1G2
[8] = system: CSNK1G3
[9] = system: CSNK2A1
[10] = system: CSNK2A2
[11] = system: T1, CTK
T1 construct: gene MATK

[12] = system: DAPK1
[13] = system: DAPK2
[14] = system: DAPK3
[15] = system: T2, DCAMKL1
T2 construct: gene DCLK1

[16] = system: T3, DCAMKL2
T3 construct: gene DCLK2

[17] = system: T4, DCAMKL3
T4 construct: gene DCLK3

[18] = system: DDR1
[19] = system: DDR2
[20] = system: T5, DLK
T5 construct: gene MAP3K12
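Further: KINOMEscan kinase panel screen.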

Row | SMILES | %Inh [1] | %Inh [2] | %Inh [3] | %Inh [4] | %Inh [5] | %Inh [6] | %Inh [7] | %Inh [8] | %Inh [9] | %Inh [10] | %Inh [11] | %Inh [12] | %Inh [13] | %Inh [14] | %Inh [15] | %Inh [16] | %Inh [17] | %Inh [18] | %Inh [19] | %Inh [20]
1 | Nc1cccc(-c2ccc3c(N)n[nH]c3c2)n1 [GSK2192730] | 15% | 0% | 77% | 0% | 39% | 4% | 0% | 19% | 27% | 42% | 0% | 27% | 2% | 28% | 0% | 0% | 0% | 0% | 0% | 0%
2 | O=C1NC(=O)C(c2ccc(Cl)cc2)=C1Nc1ccc(O)cc1 [SB-340867] | 0% | 2% | 0% | 0% | 0% | 0% | 0% | 32% | 0% | 0% | 0% | 0% | 0% | 0% | 0% | 0% | 0% | 0% | 0% | 0%
3 | Cc1ccc(NC(=O)Nc2ccccc2F)cc1-c1ccc(C(=O)Nc2ccncc2)cc1 [GSK1398477] | 0% | 20% | 0% | 12% | 16% | 18% | 32% | 28% | 19% | 18% | 0% | 0% | 17% | 0% | 0% | 40% | 26% | 97% | 55% | 0%
4 | Nc1nccc(-c2c(-c3ccc(F)cc3)ncn2C2CCN(Cc3ccccc3)CC2)n1 [SB-219980] | 0% | 49% | 95.1% | 94.1% | 99.4% | 0% | 0% | 0% | 0% | 6% | 11% | 0% | 0% | 0% | 0% | 0% | 13% | 86% | 74% | 0%
5 | CC(=O)c1c(C)c2cnc(Nc3ccn(C)n3)nc2n(C2CCCC2)c1=O | 1% | 0% | 3% | 0% | 0% | 0% | 0% | 16% | 56% | 50% | 0% | 0% | 0% | 3% | 0% | 100% | 0% | 0% | 0% | 64%
6 | CCn1c(-c2ccccc2)nc2cnccc21 [SB-733416] | 0% | 11% | 0% | 2% | 24% | 0% | 0% | 11% | 0% | 1% | 6% | 0% | 0% | 18% | 15% | 1% | 33% | 16% | 13% | 16%
7 | COc1ccc(Nc2nccc(NCCNC(=O)Nc3cc(C)ccc3C)n2)cc1 [GSK1379899] | 0% | 1% | 0% | 4% | 22% | 0% | 0% | 15% | 1% | 0% | 4% | 0% | 0% | 0% | 0% | 0% | 0% | 9% | 0% | 10%
8 | Fc1ccc(-c2nc[nH]c2-c2ccncc2)cc1 [SB-217360] | 6% | 24% | 93.3% | 91.9% | 97.7% | 5% | 0% | 5% | 0% | 0% | 31% | 0% | 0% | 8% | 29% | 0% | 0% | 9% | 34% | 0%
9 | COc1nccc(-c2c(-c3ccc(F)cc3)ncn2CCCN2CCOCC2)n1 [SB-282852] | 0% | 45% | 44% | 31% | 29% | 0% | 0% | 53% | 0% | 9% | 22% | 5% | 0% | 22% | 35% | 0% | 11% | 0% | 35% | 18%
10 | Cn1cncc1C(=O)NC1CCN(c2ccnc(Nc3ccc(F)cc3)n2)C1 (stereo not drawn) [GSK1379717] | 9% | 0% | 0% | 0% | 0% | 0% | 0% | 17% | 0% | 0% | 0% | 13% | 0% | 5% | 0% | 0% | 0% | 7% | 0% | 0%
11 | Cl.Cl.Cl.N#Cc1ccc(CCNc2nccc(-c3cccc(CN4CCNCC4)c3)n2)cc1 [GSK2137462] | 15% | 2% | 0% | 23% | 55% | 13% | 0% | 14% | 20% | 30% | 2% | 28% | 19% | 75% | 14% | 0% | 0% | 0% | 0% | 0%
12 | CNC(=O)c1ccc(C)c(-n2c(C)cc(OCc3ccc(F)cc3F)c(Br)c2=O)c1 | 0% | 0% | 4% | 0% | 6% | 0% | 0% | 25% | 0% | 0% | 0% | 0% | 0% | 0% | 0% | 0% | 0% | 0% | 0% | 0%
13 | FC(F)(F)c1ccccc1-c1cc(-c2c[nH]nc2-c2ccccn2)ccn1 [GW679396] | 0% | 3% | 0% | 36% | 23% | 16% | 0% | 24% | 7% | 17% | 0% | 0% | 9% | 23% | 6% | 0% | 2% | 68% | 2% | 32%
14 | O=C1NC(=O)C(c2ccc(Cl)cc2)=C1Nc1cccc(Cl)c1 [SB-317651] | 0% | 16% | 22% | 0% | 0% | 0% | 0% | 88% | 0% | 0% | 16% | 8% | 0% | 18% | 18% | 0% | 17% | 0% | 16% | 16%
15 | COc1ccc(Nc2nccc(N3CCC(NC(=O)C(C)c4ccc(Cl)cc4)C3)n2)cc1 (stereo not drawn) [GSK1379735] | 0% | 1% | 10% | 0% | 11% | 0% | 0% | 23% | 12% | 14% | 4% | 0% | 0% | 0% | 0% | 6% | 29% | 28% | 16% | 13%
16 | O=C(Nc1n[nH]c2cc(-c3ccsc3)ccc12)C1CC1 [SB-732932] | 0% | 17% | 0% | 0% | 0% | 24% | 0% | 0% | 29% | 52% | 32% | 4% | 41% | 40% | 0% | 0% | 74% | 0% | 0% | 0%
17 | NS(=O)(=O)c1cccc(N/C=C2\C(=O)Nc3ccc(S(=O)(=O)Cc4c(Cl)cccc4Cl)cc32)c1 [GSK398099] | 0% | 11% | 0% | 12% | 18% | 12% | 0% | 28% | 0% | 19% | 0% | 100% | 1% | 21% | 38% | 10% | 0% | 0% | 0% | 52%
18 | COc1cc2ncnc(Nc3cccc(Br)c3)c2cc1OC.Cl [GI230329] | 0% | 10% | 0% | 0% | 31% | 12% | 0% | 26% | 8% | 0% | 0% | 0% | 0% | 9% | 25% | 0% | 10% | 63% | 43% | 39%
19 | CC(C)c1ccc(O)cc1Nc1ccnc2ccc(C(F)(F)F)cc12 [GW482059] | 0% | 11% | 0% | 0% | 0% | 0% | 0% | 9% | 7% | 0% | 8% | 5% | 0% | 0% | 0% | 0% | 0% | 18% | 0% | 17%
20 | CSc1ccc(-c2nc3n(c2-c2ccncc2)CCC3)cc1 [SKF-105561] | 0% | 5% | 5% | 6% | 7% | 0% | 0% | 1% | 8% | 0% | 21% | 29% | 0% | 0% | 3% | 0% | 21% | 75% | 60% | 0%
21 | COc1ccc(Nc2nccc(N3CCC(NC(=O)C(C)c4ccc(Cl)cc4)CC3)n2)cc1 (stereo not drawn) [GSK1379812] | 0% | 0% | 0% | 18% | 35% | 7% | 0% | 19% | 0% | 21% | 0% | 3% | 20% | 10% | 6% | 0% | 0% | 0% | 4% | 0%

Source: article PMC5540273 (PLoS ONE, 2017)
